Reference: PubChem BioAssay AID2284114 (EPA ToxCast)
Calls of active or inactive are those of the source. Rule for the calls: active = hit-call score of the fitted dose curve at least 0.9, where 1 is the maximum; inactive = score below 0.9.

Each molecule was assayed against human MSK1 (RPS6KA5) AGC Kinase, RPS6KA5 (gene 9252) (UniProt O75582) (assay: ERF_FR_ENZ_hMSK1: Eurofins (ERF) Enzymatic Radiometric [Km ATP] KinaseProfiler LeadHunter Assay for human MSK1 (RPS6KA5) AGC Kinase).
human MSK1 (RPS6KA5) AGC Kinase, RPS6KA5 (gene 9252), sequence (O75582 whole entry, looked up): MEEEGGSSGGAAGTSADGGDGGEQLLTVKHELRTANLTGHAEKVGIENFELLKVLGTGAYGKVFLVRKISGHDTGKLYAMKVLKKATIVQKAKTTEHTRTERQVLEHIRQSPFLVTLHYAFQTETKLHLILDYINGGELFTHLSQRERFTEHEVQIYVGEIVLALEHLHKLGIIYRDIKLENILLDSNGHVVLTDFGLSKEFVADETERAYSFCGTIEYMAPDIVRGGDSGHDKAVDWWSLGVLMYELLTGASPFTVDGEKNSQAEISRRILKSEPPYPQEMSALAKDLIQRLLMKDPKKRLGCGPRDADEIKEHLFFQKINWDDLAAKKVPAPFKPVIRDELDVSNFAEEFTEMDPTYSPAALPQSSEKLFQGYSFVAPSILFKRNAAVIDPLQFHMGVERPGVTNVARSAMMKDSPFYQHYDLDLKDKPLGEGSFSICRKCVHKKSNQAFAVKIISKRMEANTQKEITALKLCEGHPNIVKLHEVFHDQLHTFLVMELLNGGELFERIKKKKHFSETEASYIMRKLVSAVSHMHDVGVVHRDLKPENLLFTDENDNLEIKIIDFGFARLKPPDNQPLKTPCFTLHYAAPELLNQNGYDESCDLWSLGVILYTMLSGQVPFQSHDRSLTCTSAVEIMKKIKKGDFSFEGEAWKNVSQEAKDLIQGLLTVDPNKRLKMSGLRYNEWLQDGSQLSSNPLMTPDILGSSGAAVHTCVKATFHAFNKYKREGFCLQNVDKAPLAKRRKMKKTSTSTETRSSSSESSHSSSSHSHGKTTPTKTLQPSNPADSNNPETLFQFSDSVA
Description: ERF_FR_ENZ_hMSK1 is a biochemical, single-readout assay that uses extracted gene-proteins in a cell-free assay. Measurements were taken 0.16 hour after chemical dosing in a 96-well plate. See MSK1 Human AGC Kinase Enzymatic Radiometric Assay [Km ATP], Cerep.ERF_FR_ENZ_hMSK1 is an assay component calculated from the ERF_FR_ENZ_hMSK1 assay. It is designed to measure enzyme activity using a type of enzyme reporter as detected by scintillation counting with radiometry technology.Data from the assay component ERF_FR_ENZ_hMSK1 was analyzed at the assay endpoint, ERF_FR_ENZ_hMSK1, in the positive analysis fitting direction relative to DMSO as the negative control and baseline of activity. Using a type of enzyme reporter, loss-of-signal activity can be used to understand changes in enzymatic activity as they relate to gene MSK1. To generalize the intended target to other relatable targets, this assay endpoint is annotated to the kinase intended target family, where the subfamily is serine/threonine kinase.
MSK1 (h) is incubated with 8 mM MOPS pH 7.0, 0.2 mM EDTA, 30 uM […], 10 mM MgAcetate and [g- 33P]-ATP (specific activity and concentration as required). The reaction is initiated by the addition of the Mg/ATP mix. After incubation for 40 minutes at room temperature, the reaction is stopped by the addition of phosphoric acid to a concentration of 0.5%. […]
In the case of `COc1cc(CCC(=O)CC(=O)CCc2ccc(O)c(OC)c2)ccc1O`, the AC50 is reported as 2.12 µM (active).
With `O=C(/C=C/c1ccc(O)cc1)CC(=O)/C=C/c1ccc(O)cc1` the AC50 was 5 µM (active).
